Assay [1] concerns the target bovine Gamma-Aminobutyric Acid Type A Receptor Agonist (GABAR Agonist), GABRA1 (gene 780973) (UniProt P08219). In words: NVS_LGIC_bGABAR_Agonist: NovaScreen (NVS) Ligand-Gated Ion Channel Assay for bovine Gamma-Aminobutyric Acid Type A Receptor Agonist (GABAR Agonist) (AID 2283338). A digest of the protocol: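 Radioligand binding to bovine cerebellar membranes in agonist format, read by filter-based scintillation counting after 1 h. Primary screen in duplicate at 25 uM, with actives followed in concentration series. Gain of signal versus DMSO.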

Assay [2] addresses Glutamate receptor ionotropic, kainate 1 (Rattus norvegicus) (UniProt P22756). The assay can be described thus: NVS_IC_rKAR: NovaScreen (NVS) Ion Channel Assay for rat Kainic Acid Receptors (KAR) (AID 2283334; active means hit-call score of the fitted dose curve at least 0.9, where 1 is the maximum; inactive means score below 0.9). In short, it runs like this:
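Rat forebrain membrane preparation incubated 1 h with radioligand and test chemical; bound signal read by filtration and scintillation. Single-concentration screen at 25 uM, then concentration series to 50 uM maximum.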

In assay [3] the target is bovine Estrogen Receptor (ER), ESR1 (gene 407238) (UniProt P49884). The assay can be described thus: NVS_NR_bER: NovaScreen (NVS) Nuclear Receptor Binding Assay for bovine Estrogen Receptor (ER) (AID 2283345).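 Further: actives lower the bound radioligand count which means they displace the ER ligand.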 A digest of the protocol:
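Displacement of a radioligand from estrogen receptor in bovine uterine membrane preparations; scintillation signal taken at 18 hours, DMSO as baseline. Single-concentration duplicates (25 uM) preceded concentration-response follow-up of actives.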

For assay [4], the target named is Estrogen receptor (Homo sapiens) (UniProt P03372). The assay can be described thus: NVS_NR_hER: NovaScreen (NVS) Nuclear Receptor Binding Assay for human Estrogen Receptor (ER) (AID 2283348). A digest of the protocol:
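Radiodetection of ligand displacement in a lysate-based, cell-free format using MCF7 extracts, read at 18 hours. Duplicate 25 uM primary testing, then concentration series for actives.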

The target is the same in assay [5]. In words: OT_ER_ERaERa_1440: Odyssey Thera (OT) 24-hour HEK293T Protein-Complementation Assay for Estrogen Receptor-alpha/-alpha Homodimer (AID 2283349).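 Further: hits raise fluorescence above DMSO for agonists and antagonists alike.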 In short, it runs like this: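 Stably transfected HEK293T; ERα LBD homodimer PCA. 24 h dosing, fluorescence intensity read, gain-of-signal vs DMSO.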
Assay [6] has the same target. In words: OT_ER_ERaERa_0480: Odyssey Thera (OT) 8-hour HEK293T Protein-Complementation Assay for Estrogen Receptor-alpha/-alpha Homodimer (AID 2283351).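 Further: rise in fluorescence from reassembled reporter fragments on ERα LBD homodimer in nucleus or whole cell.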 A digest of the protocol: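 Cells were treated for 8 hours, then imaged on a laser scanning plate cytometer. Complementation of reporter fragments fused to the human ERα ligand-binding domain (residues 310-547) in HEK293T gave fluorescence, and gain of signal over vehicle was fitted.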

Assay [7] deals with T1, Estrogen receptor (Homo sapiens) + Estrogen receptor beta (Homo sapiens) (UniProt P03372+Q92731). The assay can be described thus: OT_ER_ERaERb_0480: Odyssey Thera (OT) 8-hour HEK293T Protein-Complementation Assay for Estrogen Receptor-alpha/-beta Heterodimer (AID 2283352). A digest of the protocol: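 HEK293T protein-fragment complementation assay of ER-alpha/ER-beta LBD heterodimerisation, read 8 h after dosing. Mean nuclear/cytoplasmic fluorescence intensity measured by laser scanning cytometry; gain of signal fitted relative to DMSO.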
T1 sequence (P03372 whole entry, looked up, the tested form may be a part): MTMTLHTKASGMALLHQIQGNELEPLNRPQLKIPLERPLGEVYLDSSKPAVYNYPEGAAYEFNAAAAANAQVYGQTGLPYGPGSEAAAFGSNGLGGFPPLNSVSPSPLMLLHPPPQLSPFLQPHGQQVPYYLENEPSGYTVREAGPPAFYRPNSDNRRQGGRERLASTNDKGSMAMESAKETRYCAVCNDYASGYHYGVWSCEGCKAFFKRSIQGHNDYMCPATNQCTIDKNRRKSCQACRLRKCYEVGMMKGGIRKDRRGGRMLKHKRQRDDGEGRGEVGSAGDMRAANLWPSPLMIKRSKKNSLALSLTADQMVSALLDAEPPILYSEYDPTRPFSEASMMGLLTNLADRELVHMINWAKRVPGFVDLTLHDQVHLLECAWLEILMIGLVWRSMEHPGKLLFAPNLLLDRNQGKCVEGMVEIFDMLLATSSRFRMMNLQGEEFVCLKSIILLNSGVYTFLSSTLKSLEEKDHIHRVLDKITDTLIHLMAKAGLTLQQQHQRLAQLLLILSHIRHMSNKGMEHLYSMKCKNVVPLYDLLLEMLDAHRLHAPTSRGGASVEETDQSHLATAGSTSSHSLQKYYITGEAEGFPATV
T1 sequence (Q92731 whole entry, looked up, the tested form may be a part): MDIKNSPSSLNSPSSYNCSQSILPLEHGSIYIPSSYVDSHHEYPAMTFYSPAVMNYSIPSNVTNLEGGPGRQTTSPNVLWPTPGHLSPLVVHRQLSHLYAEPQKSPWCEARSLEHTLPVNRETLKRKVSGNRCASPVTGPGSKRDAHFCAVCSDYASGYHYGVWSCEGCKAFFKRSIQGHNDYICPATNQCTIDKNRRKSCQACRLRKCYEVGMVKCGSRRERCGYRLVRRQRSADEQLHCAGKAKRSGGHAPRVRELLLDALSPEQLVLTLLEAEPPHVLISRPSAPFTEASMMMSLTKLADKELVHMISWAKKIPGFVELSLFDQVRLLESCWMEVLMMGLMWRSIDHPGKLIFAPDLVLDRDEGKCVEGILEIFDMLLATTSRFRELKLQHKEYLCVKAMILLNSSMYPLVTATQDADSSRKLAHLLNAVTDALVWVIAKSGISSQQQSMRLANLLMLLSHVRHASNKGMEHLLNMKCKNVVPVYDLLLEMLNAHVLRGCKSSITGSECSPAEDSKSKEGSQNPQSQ

Assay [8] has as its target Androgen Receptor/SRC-1 Co-activator, AR (gene 367) (UniProt P10275). The assay can be described thus: OT_AR_ARSRC1_0960: Odyssey Thera (OT) 16-hour HEK293T Protein-Complementation Assay for Androgen Receptor/SRC-1 Co-activator (AID 2283353).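 Further: actives raise the signal above DMSO so potency reflects increased AR and SRC-1 complex.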 In short, it runs like this: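 Stable HEK293T line carries AR and SRC-1 each linked to a Venus fragment; chemicals are applied for 16 h, cells imaged at two wavelengths, and the 488 nm nucleus/cytoplasm ratio is taken as the signal, rising relative to DMSO.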

Assay [9] deals with T1, Estrogen receptor (Homo sapiens) + Estrogen receptor beta (Homo sapiens). In words: OT_ER_ERaERb_1440: Odyssey Thera (OT) 24-hour HEK293T Protein-Complementation Assay for Estrogen Receptor-alpha/-beta Homodimer (AID 2283356).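 Further: heteromer of ER alpha and ER beta binding domains; hits raise reporter fluorescence and both agonists and antagonists give an increase.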 In short, it runs like this: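 HEK293T stably expressing a PCA of ER alpha LBD (aa 310-547) and ER beta LBD (aa 263-489). After 24 h compound exposure, mean fluorescence intensity in nucleus (agonists) or nucleus and cytoplasm (antagonists) measured by laser scanning cytometry versus vehicle.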

Assay [10] concerns the target rat Peripheral-type Benzodiazepine Receptor (PBR), Tspo (gene 24230) (UniProt P16257). The assay can be described thus: NVS_MP_rPBR: NovaScreen (NVS) Membrane Protein Assay for rat Peripheral-type Benzodiazepine Receptor (PBR) (AID 2283335). In short, it runs like this:
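Competitive displacement of specific radioligand from rat kidney membrane PBR, read by filtration and scintillation after 1 h. Compounds first tested at 25 uM in duplicate, then in concentration series; signal loss relative to DMSO.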

The test system of assay [11] is guinea pig Histamine Receptor (H2), gene 100729734. The assay can be described thus: NVS_GPCR_gH2: NovaScreen (NVS) G Protein-Coupled Receptor Assay for guinea pig Histamine Receptor (H2) (AID 2283342). In short, it runs like this: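 Guinea pig striatal membrane preparation with specific radioligand; bound counts measured by filtration and scintillation 1 h post-dosing, DMSO as baseline. Chemicals passing a 25 uM duplicate screen were titrated to a 50 uM maximum.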

Assay [12] deals with Bile acid receptor (Homo sapiens) (UniProt Q96RI1). In words: NVS_NR_hFXR_Antagonist: NovaScreen (NVS) Nuclear Receptor Binding Assay for human Farnesoid X Receptor Antagonism (FXR) (AID 2283350). A digest of the protocol:
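Antagonist-format time-resolved FRET binding assay with extracted human receptor protein, read 1 hour after compound addition. Compounds first screened at 25 uM in duplicate, then actives tested in concentration series, with loss of signal relative to DMSO.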

Assay [13] has as its target Small conductance calcium-activated potassium channel protein 1 (Rattus norvegicus) (UniProt P70606). In words: NVS_IC_rKCaCh: NovaScreen (NVS) Ion Channel Assay for rat Potassium Channel, Ca2+ Act., VI (KCaCh) (AID 2283336). A digest of the protocol:
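Filter-based scintillation counting of radioligand bound to rat forebrain membrane preparations, measured 1 h after compound addition. Primary screen used 25 uM in duplicate, with concentration-response follow-up; signal decrease relative to DMSO marks activity.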

The next assay has as its system NCBI gene 100848466. The assay can be described thus: NVS_NR_bPR: NovaScreen (NVS) Nuclear Receptor Binding Assay for bovine Progextron Receptor (PR) (AID 2283343).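 On AC50: actives lower bound radioligand signal below DMSO meaning displacement of the label.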 In short, it runs like this:
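Steps: bovine uterine membranes were dosed with chemical alongside radioligand, incubated 18 hours, then radiodetected by scintillation counting. Initial testing used 25 uM in duplicate; confirmed actives were rerun as concentration series.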

The target of assay [14] is rat Glycine Receptor, Strychnine-sensitive (GlyRStrySens), Glra1 (gene 25674) (UniProt P07727). The assay can be described thus: NVS_LGIC_rGlyRStrySens: NovaScreen (NVS) Ligand-Gated Ion Channel Assay for rat Glycine Receptor, Strychnine-sensitive (GlyRStrySens) (AID 2283341). A digest of the protocol:
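Radioligand displacement on rat spinal cord membranes, 1 hr, filter scintillation read-out. Single-concentration duplicate screen at 25 uM; chemicals meeting threshold (e.g., 30% inhibition) rerun in concentration-response up to 50 uM. Loss of binding fitted versus DMSO.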

For assay [15], the target named is human Constitutive Androstane Receptor (CAR), NR1I3 (gene 9970) (UniProt Q14994). In words: NVS_NR_hCAR_Antagonist: NovaScreen (NVS) Nuclear Receptor Binding Assay for human Constitutive Androstane Receptor Antagonism (CAR) (AID 2283344). In short, it runs like this:
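Single 25 uM duplicate primary screen, with concentration-series follow-up on actives. Cell-free binding format run in antagonist mode, TR-FRET signal taken 1 h post-dose; activity is signal loss relative to DMSO.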

Assay [16] has as its target Voltage-gated inwardly rectifying potassium channel KCNH2 (Homo sapiens) (UniProt Q12809). The assay can be described thus: NVS_IC_hKhERGCh: NovaScreen (NVS) Ion Channel Assay for human Potassium Channel ERG (KhERGCh) (AID 2283333). In short, it runs like this:
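Membranes from CHO cells expressing human ERG; displacement of radioligand measured by filtration and scintillation after 0.75 h. Single-concentration duplicate screen at 25 uM, then concentration-response for actives; DMSO baseline.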

The target of assay [17] is rat Glutamate, MK-801 Agonist Site (GluNMDA_MK801), Grin1 (gene 24408) (UniProt P35439). The assay can be described thus: NVS_LGIC_rGluNMDA_MK801_Agonist: NovaScreen (NVS) Ligand-Gated Ion Channel Assay for rat Glutamate, MK-801 Agonist Site (GluNMDA_MK801) (AID 2283340). In short, it runs like this:
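Rat forebrain membrane preparation; MK-801-site radioligand binding read by filtration and scintillation after 1.5 h. Single-point 25 uM duplicate screen, followed by singleton concentration series to 50 uM max; DMSO baseline.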

Results filed as inconclusive are left out. The source made the active and inactive calls. How the source made its calls, unless noted: active means hit-call score of the fitted dose curve at least 0.9, where 1 is the maximum; inconclusive means response in the unintended direction; inactive means score below 0.9.

Sequence of rat Peripheral-type Benzodiazepine Receptor (PBR), Tspo (gene 24230) (P16257 whole entry, looked up): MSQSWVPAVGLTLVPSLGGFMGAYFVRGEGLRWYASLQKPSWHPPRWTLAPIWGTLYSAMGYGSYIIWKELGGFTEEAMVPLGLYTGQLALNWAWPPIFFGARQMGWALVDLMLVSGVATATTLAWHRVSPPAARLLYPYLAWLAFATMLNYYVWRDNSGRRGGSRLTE
Sequence of Bile acid receptor (Homo sapiens) (Q96RI1 whole entry, looked up): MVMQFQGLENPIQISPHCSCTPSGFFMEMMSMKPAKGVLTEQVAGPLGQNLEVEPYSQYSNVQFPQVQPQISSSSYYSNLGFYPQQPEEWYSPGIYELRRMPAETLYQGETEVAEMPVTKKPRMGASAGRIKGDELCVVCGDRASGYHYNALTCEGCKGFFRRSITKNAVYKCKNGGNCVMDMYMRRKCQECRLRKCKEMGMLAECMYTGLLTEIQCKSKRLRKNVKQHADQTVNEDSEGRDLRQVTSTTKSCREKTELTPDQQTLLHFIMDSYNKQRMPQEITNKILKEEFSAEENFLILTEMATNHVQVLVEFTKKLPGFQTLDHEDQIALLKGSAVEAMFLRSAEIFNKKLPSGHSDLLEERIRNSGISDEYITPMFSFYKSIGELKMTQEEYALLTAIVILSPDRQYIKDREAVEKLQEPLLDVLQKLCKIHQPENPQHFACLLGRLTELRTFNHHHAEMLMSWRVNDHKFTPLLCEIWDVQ
Sequence of bovine Estrogen Receptor (ER), ESR1 (gene 407238) (P49884 whole entry, looked up): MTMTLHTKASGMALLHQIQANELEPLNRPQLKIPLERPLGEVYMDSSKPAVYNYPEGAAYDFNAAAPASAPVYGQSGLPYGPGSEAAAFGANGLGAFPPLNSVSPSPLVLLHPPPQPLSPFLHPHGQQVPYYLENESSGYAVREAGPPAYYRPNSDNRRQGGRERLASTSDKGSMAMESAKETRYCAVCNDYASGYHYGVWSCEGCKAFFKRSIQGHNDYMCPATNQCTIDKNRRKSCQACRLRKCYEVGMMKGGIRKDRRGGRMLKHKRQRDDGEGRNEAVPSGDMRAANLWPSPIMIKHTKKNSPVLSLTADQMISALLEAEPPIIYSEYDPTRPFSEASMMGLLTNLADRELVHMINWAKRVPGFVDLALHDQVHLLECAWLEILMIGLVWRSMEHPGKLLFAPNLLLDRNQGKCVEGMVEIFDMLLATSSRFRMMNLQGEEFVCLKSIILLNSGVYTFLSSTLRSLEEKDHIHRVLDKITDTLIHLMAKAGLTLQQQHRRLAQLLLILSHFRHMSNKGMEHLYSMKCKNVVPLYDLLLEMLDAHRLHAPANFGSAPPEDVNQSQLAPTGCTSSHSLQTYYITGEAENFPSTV
Sequence of Glutamate receptor ionotropic, kainate 1 (Rattus norvegicus) (P22756 whole entry, looked up): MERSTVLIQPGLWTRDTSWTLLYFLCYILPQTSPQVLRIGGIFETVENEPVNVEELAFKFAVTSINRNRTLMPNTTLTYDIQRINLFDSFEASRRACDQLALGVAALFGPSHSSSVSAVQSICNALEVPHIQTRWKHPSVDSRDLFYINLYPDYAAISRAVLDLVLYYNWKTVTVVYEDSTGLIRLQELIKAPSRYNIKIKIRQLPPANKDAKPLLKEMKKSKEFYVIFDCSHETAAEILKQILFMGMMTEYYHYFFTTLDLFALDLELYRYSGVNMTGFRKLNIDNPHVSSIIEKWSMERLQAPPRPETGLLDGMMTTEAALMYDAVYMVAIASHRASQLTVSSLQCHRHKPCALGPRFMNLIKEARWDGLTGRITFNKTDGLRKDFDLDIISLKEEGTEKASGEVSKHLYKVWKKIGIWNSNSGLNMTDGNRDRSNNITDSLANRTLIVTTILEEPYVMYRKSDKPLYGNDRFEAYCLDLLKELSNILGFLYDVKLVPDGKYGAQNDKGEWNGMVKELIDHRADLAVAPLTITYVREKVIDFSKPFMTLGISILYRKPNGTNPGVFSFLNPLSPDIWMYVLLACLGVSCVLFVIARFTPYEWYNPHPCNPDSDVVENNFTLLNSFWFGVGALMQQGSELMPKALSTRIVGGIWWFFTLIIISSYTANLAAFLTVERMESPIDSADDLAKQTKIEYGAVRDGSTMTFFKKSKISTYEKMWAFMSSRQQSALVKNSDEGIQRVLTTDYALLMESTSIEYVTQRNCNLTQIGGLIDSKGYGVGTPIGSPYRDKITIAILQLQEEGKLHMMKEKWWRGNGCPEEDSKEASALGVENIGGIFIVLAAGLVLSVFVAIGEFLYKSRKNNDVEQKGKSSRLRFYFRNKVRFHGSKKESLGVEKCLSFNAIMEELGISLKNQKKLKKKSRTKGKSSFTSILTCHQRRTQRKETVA
Sequence of Estrogen receptor (Homo sapiens) (P03372 whole entry, looked up): as the sequence (P03372 whole entry, looked up, the tested form may be a part) above
Sequence of Androgen Receptor/SRC-1 Co-activator, AR (gene 367) (P10275 whole entry, looked up, the tested form may be a part): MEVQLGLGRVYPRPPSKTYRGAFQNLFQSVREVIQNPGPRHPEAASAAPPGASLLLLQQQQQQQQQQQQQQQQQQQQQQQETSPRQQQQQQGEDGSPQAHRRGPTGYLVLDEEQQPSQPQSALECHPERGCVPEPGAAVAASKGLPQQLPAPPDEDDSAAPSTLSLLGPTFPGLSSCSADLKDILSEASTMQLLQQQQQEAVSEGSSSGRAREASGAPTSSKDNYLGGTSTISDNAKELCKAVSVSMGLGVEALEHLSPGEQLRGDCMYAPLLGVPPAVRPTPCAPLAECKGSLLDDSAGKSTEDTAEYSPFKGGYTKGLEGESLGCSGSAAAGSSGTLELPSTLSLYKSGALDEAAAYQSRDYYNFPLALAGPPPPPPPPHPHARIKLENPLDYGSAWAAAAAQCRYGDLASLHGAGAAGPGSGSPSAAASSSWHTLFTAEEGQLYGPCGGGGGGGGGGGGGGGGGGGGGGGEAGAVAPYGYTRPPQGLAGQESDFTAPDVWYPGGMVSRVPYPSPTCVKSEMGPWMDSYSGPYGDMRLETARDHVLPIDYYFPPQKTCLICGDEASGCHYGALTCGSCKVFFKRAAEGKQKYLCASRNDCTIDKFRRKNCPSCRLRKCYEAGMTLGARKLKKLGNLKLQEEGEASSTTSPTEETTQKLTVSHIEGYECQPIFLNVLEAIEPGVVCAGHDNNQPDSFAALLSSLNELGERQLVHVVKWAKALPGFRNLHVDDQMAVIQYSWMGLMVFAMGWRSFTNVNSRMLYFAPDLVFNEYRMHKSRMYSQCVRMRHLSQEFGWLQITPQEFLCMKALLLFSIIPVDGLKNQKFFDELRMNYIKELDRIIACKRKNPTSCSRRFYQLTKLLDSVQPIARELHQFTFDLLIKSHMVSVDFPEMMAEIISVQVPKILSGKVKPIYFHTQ
Sequence of bovine Gamma-Aminobutyric Acid Type A Receptor Agonist (GABAR Agonist), GABRA1 (gene 780973) (P08219 whole entry, looked up): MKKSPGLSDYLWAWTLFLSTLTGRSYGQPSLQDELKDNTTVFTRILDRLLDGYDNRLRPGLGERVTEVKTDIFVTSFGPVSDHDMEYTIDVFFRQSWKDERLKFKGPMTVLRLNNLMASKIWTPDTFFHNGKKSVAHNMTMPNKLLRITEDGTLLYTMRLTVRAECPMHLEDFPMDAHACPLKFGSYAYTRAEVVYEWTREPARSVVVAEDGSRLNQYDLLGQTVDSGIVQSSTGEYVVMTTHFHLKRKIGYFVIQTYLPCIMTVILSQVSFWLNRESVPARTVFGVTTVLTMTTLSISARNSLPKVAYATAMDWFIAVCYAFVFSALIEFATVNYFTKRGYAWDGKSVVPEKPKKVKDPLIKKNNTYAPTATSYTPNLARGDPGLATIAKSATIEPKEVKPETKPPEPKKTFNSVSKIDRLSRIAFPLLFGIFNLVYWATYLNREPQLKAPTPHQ

As to `N[C@@H](Cc1c[nH]c2ccccc12)C(=O)O`, the call in assay [1] was inactive.
Take `CCC(C)N(C)C(=O)c1cc2ccccc2c(-c2ccccc2Cl)n1` (stereo not drawn): the call in [2], in assay [3], in assay [4], in [5], in [6] and in [7] was inactive. The outcome in [9] was inactive. Further, the AC50 in [8] was 26 µM (active).
As for `CCCCc1nc2cccnc2n1Cc1ccc(-c2ccccc2-c2nnn[nH]2)cc1`, the AC50 in assay [10] was 14.6 µM (active). Besides, the outcome in [11], in [5], in assay [12], in assay [6] and in assay [9] was inactive.
Take `CC(C)COC(=O)CCCCC(=O)OCC(C)C`: the result in assay [2] was inactive.
Consider `COC(=O)CCC(=O)OC`, for which the compound was called inactive in [2], in assay [5] and in assay [6].
For `O=C1OC(c2ccc(O)cc2)(c2ccc(O)cc2)c2ccccc21`, the result (in assay [13]; in the assay on NCBI gene 100848466) was inactive. Further, the AC50 in assay [8] was 35.3 µM (active).
As to `CCCCCCCCCC[N+](C)(C)[O-]`, the compound was called inactive in assay [11], in [5], in [6], in assay [7], in [8] and in assay [9].
Consider `CC(C)(O)c1ccc(CNC(=O)c2cccnc2Oc2ccc(F)cc2)cc1`, for which the AC50 in [10] is 4.31 µM (active).
On the same count and under the same terms, then `CC(COCC(C)OC(=O)c1ccccc1)OC(=O)c1ccccc1` (stereo not drawn), with 17 µM (active).
For the compound `CCCCC(CC)CO` (stereo not drawn), the outcome in [14] was inactive.
Take `CC(=O)O[C@]1(C(C)=O)CC[C@H]2[C@@H]3C=C(Cl)C4=CC(=O)[C@@H]5C[C@@H]5[C@]4(C)[C@H]3CC[C@@]21C`: in [11], the compound was classed as inactive. In the assay with NCBI gene 100848466, the half-maximal activity concentration (AC50) is 0.0857 µM (active).
In the case of `COc1ccc(OC(F)(F)F)cc1CN[C@H]1CCCN[C@H]1c1ccccc1`, the outcome in assay [13], in assay [15], in assay [5], in assay [7] and in [9] was inactive. The AC50 is 7.67 µM (active) in assay [11] and 40.2 µM (active) in [12].
For the compound `CN(C)CCCN1c2ccccc2Sc2ccc(Cl)cc21`, the AC50 was 10.4 µM (active) in assay [16], 25 µM (active) in assay [17] and 1.42 µM (active) in assay [11]. Moreover, the outcome in assay [1] and in assay [12] was inactive.
On to `Cc1ccc(-c2cc(C(F)(F)F)nn2-c2ccc(S(N)(=O)=O)cc2)cc1`, for which the call in [10], in [3], in [4] and in [6] was inactive. The AC50 in [8] was 33.7 µM (active).
In the case of `CC(C)(C)c1ccccc1`, in assay [1], the outcome was inactive.
For `Cc1c(C)c2c(c(C)c1O)CCC(C)(COc1ccc(CC3SC(=O)NC3=O)cc1)O2` (stereo not drawn), the call in assay [1], in [3], in [4], in assay [5], in [6] and in [9] was inactive. Further, the AC50 in assay [8] is 27.4 µM (active).

The values are drawn from PubChem BioAssay (EPA / NIEHS).
